Screening results as filed in PubChem BioAssay.
TIM10 inh – inhibits growth of TIM10 yeast strain. inhibition, % at 10 µM. 330,000 tested, 1.4% active. S. cerevisiae TIM10 strain growth, BacTiter-Glo luminescence, 24 h;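 active = inhibition of 40% or more at the single tested concentration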;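 note: wild-type TIM10 isogenic control strain grown at permissive 25 °C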
NALP3 yeast inh – NALP3 inhibition in yeast | Yeast reconstituted NLRP3/ASC/caspase-1, beta-gal luminescence, 24 h | inhibition, % at 10 µM | 330,000 tested, 0.39% active;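 active = inhibition of 50% or more; inactive = inhibition below 50%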;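 note: plate controls were induced DMSO wells for no effect and uninduced yeast grown without galactose for full effect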
NALP1 yeast inh – inhibitors of NALP1 inflammasome in yeast; inhibition, % at 10 µM; S. cerevisiae NALP1/ASC/caspase-1 growth, X-gal OD620, 72 h; 280,000 tested, 0.61% active; in the data active = inhibition mostly above about 24%, no sharp cut-off; inactive = mostly below about 32%
tim10-1 inh – growth inhibitors of tim10-1 mutant yeast | S. cerevisiae tim10-1 ts strain growth, BacTiter-Glo, 24 h | inhibition, % at 20 µM | 330,000 tested, 2.2% active;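 active = inhibition of at least 40%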;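 note: mutant grown at 25 °C; 0% = DMSO wells with yeast and 100% = wells holding no yeast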
tim23-1 inh – inhibits growth of tim23-1 mutant yeast; 330,000 tested, 1.3% active; S. cerevisiae tim23-1 growth, BacTiter-Glo luminescence, 24 h; inhibition, % at 20 µM; AID 463212;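 active = growth inhibition of the mutant yeast at or above 50%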;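 note: temperature-sensitive mutant grown at 25 °C; plate controls were DMSO-treated mutant yeast for no effect and medium wells lacking yeast for full effect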
PfHsp90 yeast 2 – inhibits growth of yeast expressing Plasmodium falciparum Hsp90 | S. cerevisiae expressing PfHsp90, BacTiter-Glo ATP, 48 h; yeast lacking PDR1 and PDR3 efflux regulators | inhibition, % at 9.4 µM | 310,000 tested, 0.32% active;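 active = every replicate shows inhibition above about 80%, whatever the replicate mean, limit read from the data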;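 note: 0% = DMSO neutral controls and 100% = 20 µM radicicol positive controls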
tim10-1 confirm – confirmation of tim10-1 mutant yeast growth inhibitors; shares compounds with tim10-1 inh; S. cerevisiae tim10-1 ts strain growth, BacTiter-Glo, 24 h; inhibition, % at 20 µM; 7,400 tested, 56% active;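 active = inhibition of yeast growth at or above a set limit in either of two repeat tests at 20 µM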;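 note: tim10-1 mutant grown at permissive 25 °C to find synthetic lethal compounds; 0% = DMSO yeast wells and 100% = medium wells without yeast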
* marks the source's active call; other numbers are inactive results; x = no result given. A selection: hits, their analogues and other compounds. The true share with any hit is near 4.1%.

SMILES	TIM10 inh	NALP3 yeast inh	NALP1 yeast inh	tim10-1 inh	tim23-1 inh	PfHsp90 yeast 2	tim10-1 confirm
CCN(CC)c1ccc(S(=O)(=O)N2CCOCC2)cc1NC(=O)CN1CCc2ccccc2C1	31	10	34	50*	11	17	10
COc1ccccc1N1CCN(CC(=O)Nc2ccc(Cl)c(C(F)(F)F)c2)CC1	27	5	-151	42*	40	-1	29*
CCOc1ccc2nc(N3CCOCC3)nc(C)c2c1	10	27	35	15	30	-5	x
CC(C)c1ccc(S(=O)(=O)Nc2ccc(SC(F)F)cc2)cc1	26	5	30	50*	43	-38	28*
CC(C)(C)N(NS(=O)(=O)c1ccc(F)cc1)c1ccccc1	-5	7	-14	5	5	13	x
O=C(/C=C/Nc1ccccc1Oc1ccccc1)c1ccco1	23	13	2	43*	29	6	16
COC(=O)C1=C(Nc2ccccc2NC(=O)c2ccccc2C(=O)O)CSC1	17	5	x	21	28	-1	x
CCN(CC)S(=O)(=O)c1ccc(C(=O)NCC(=O)NCCCc2ccccc2)cc1	1	0	-2	-3	7	7	x
COc1cc(C(=O)N2CCN(Cc3ccccc3C(F)(F)F)CC2)cc(OC)c1OC	24	-2	-3	43*	27	-2	24
CCCCOc1ccc(N=Cc2ccc[nH]2)cc1	-8	12	19	-6	5	4	x
CN(C)S(=O)(=O)c1cccc(NC(=O)c2ccc(COc3ccccc3)cc2)c1	20	-6	4	28	21	-49	x
O=C(NC(CO)C(=O)OCc1ccccc1)OCc1ccccc1 (centres undefined)	-2	3	x	10	20	3	x
CC(OC(=O)Cn1[nH]c(=O)c2ccccc2c1=O)C(=O)Nc1cccc(Cl)c1 (centres undefined)	6	18	x	15	8	-8	x
CC(C)Cn1c(C(C)C)nc([N+](=O)[O-])c1Sc1ccc(Cl)cn1	23	3	0	37	48	x	x
CCCNC(=O)C12CCC(C)(c3nc4cc(C)c(C)cc4nc31)C2(C)C (centres undefined)	22	-1	-15	42*	41	21	26
CC(=O)c1c(C)[nH]c(C(=O)OCC(=O)c2ccc3c(c2)NC(=O)CO3)c1C	-8	12	x	-3	-10	x	x
CCC(C)(C)C1CCC(NC(=O)N2CCN(c3ccccc3O)CC2)CC1 (centres undefined)	8	23	16	5	5	8	x
COc1ccc(NC(=O)CCNS(=O)(=O)c2cc(Br)ccc2Br)cc1S(N)(=O)=O	-10	9	23	-3	9	-7	x
O=C(CCNS(=O)(=O)c1ccc(OC(F)(F)F)cc1)NCCc1c[nH]c2ccccc12	-1	6	x	1	6	2	x
NC(=O)Cn1c(=O)n(Cc2ccccc2)c(=O)c2cccnc21	-4	0	3	-10	-5	29	x
COc1ccc(C(=O)Nc2ccc3c(c2)nc(CCNC(C)=O)n3C)cc1	1	11	-3	-2	-5	-25	x
O=[N+]([O-])c1ccccc1NCCNc1ncc(C(F)(F)F)cc1Cl	7	18	22	18	-1	3	x
N#Cc1ccc(C(=O)N(Cc2ccco2)c2c(N)n(Cc3ccccc3)c(=O)[nH]c2=O)cc1	10	9	x	13	39	x	x
COc1cc(C(c2c(C)[nH][nH]c2=O)c2c(C)[nH][nH]c2=O)ccc1OCc1ccc([N+](=O)[O-])cc1	26	12	5	57*	21	x	51*
COc1ccc(C(=O)CN(C(=O)c2ccc(Cl)cc2)N2C(=O)C3CCCCC3C2=O)cc1 (centres undefined)	26	4	20	47*	35	x	24
SMILES	TIM10 inh	NALP3 yeast inh	NALP1 yeast inh	tim10-1 inh	tim23-1 inh	PfHsp90 yeast 2	tim10-1 confirm
N#Cc1ccccc1NC(=O)C1SC(=Nc2ccccc2)C(C(=O)Nc2ccc(Cl)cc2)=C1N (centres undefined)	30	19	-5	43*	26	x	29
COc1ccc(C(=O)O/N=C(\N)c2ccccc2)cc1OC	19	24	0	51*	23	-7	53*
O=[N+]([O-])c1ccc(Sc2cccc3cccnc23)c([N+](=O)[O-])c1	30	1	11	56*	50	-9	57*
CCCOc1ccccc1NC(=O)/C=C/C(N)=O	37	33	59*	62*	32	-11	56*
COc1ccc(-c2nnc(NC(=O)c3ccc(S(=O)(=O)N4CCc5ccccc5C4)cc3)o2)cc1	39	16	-4	44*	12	-7	39*
CCOC(=O)Cc1csc(NC(=S)NC(=O)c2ccc(C)cc2)n1	24	-12	21	17	-6	15	x
COc1ccc(N2CCN(C(=O)Cn3cncn3)CC2)cc1	-22	0	-30	3	1	5	x
COc1ccc(CC(=O)O/N=C(\N)Cc2ccc([N+](=O)[O-])cc2)cc1	28	17	x	43*	29	-4	63*
O=C(c1ccccc1)N1CCCC(c2ccc(Cl)cc2)=N1	26	18	8	35	41	x	x
O=C(CCc1nc(-c2ccccc2)c(-c2ccccc2)o1)OCc1ccc(Br)cc1	-16	-7	10	24	-1	10	x
CCOC(=O)C1(CCCc2ccccc2)CCN(Cc2cn(CC)nc2C)CC1	7	18	17	3	12	-4	x
Cc1cc(C)c(C#N)c(SCC(=O)c2cccs2)n1	9	24	11	44*	28	x	27
CC(C)c1ccc(-n2nnnc2SCC(=O)NC2CC2)cc1	-8	25	x	3	9	-13	x
N/C(=N\OC(=O)CCCc1ccccc1)c1ccccc1Cl	31	2	12	50*	49	0	59*
COc1cc(-c2nc(C(=O)NCC3CCCO3)cc3c2[nH]c2ccccc23)cc(OC)c1OC (centres undefined)	18	9	6	42*	36	x	19
Cc1ccc(-c2csc3nc4c5ccccc5c(NCCCN5CCOCC5)nn4c(=O)c23)cc1	-1	9	14	43*	18	x	39*
O=C(Nc1ccc(Cl)cc1)c1ccc(S(=O)(=O)N2CCOCC2)cc1	1	20	8	3	10	-65	x
O=C(CCl)N1CCN(S(=O)(=O)c2ccc3ccccc3c2)CC1	33	13	18	40*	42	7	33*
CCN1C(=O)CC(N2CCC(Nc3ccc(OC)cc3)CC2)C1=O (centres undefined)	-5	-11	17	0	9	10	x
